The full list was thinned out, with hits kept by preference.
ROC1-CUL1 inh – inhibitors of human ROC1-CUL1 ubiquitin ligase activity; E3 ubiquitin-protein ligase RBX1 (Homo sapiens) + Cullin-1 (Homo sapiens), P62877+Q13616; inhibition, % at 10 µM; in vitro K48 di-Ub FRET, acceptor:donor ratio, 45 min; 140,000 tested, 0.6% active; in the data active = inhibition above about 25%
Target sequence (P62877 whole entry, looked up): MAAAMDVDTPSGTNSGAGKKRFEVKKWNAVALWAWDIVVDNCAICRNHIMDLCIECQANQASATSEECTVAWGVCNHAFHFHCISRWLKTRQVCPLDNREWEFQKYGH
Target sequence (Q13616 whole entry, looked up): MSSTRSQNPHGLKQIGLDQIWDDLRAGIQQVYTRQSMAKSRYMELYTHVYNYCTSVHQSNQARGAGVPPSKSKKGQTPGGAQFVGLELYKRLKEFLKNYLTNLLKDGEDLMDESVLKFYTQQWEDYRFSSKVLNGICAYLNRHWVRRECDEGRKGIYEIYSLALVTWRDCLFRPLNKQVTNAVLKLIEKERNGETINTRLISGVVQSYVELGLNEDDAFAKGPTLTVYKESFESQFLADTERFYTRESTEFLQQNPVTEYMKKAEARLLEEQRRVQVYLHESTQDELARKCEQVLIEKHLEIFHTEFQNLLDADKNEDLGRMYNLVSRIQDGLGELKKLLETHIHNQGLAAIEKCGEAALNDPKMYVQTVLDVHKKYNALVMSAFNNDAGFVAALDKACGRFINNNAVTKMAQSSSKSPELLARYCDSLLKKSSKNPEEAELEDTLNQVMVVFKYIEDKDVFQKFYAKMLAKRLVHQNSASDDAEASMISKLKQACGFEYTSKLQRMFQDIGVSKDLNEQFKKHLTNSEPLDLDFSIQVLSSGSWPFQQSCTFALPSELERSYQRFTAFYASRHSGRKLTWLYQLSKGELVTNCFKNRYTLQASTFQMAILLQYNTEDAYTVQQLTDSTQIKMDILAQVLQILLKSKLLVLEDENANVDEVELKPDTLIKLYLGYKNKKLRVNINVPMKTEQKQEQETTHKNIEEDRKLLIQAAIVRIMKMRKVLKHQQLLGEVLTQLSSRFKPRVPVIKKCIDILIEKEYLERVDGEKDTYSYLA
* marks the source's active call; other numbers are inactive results.

SMILES | ROC1-CUL1 inh
Cc1cccc(C)c1N(CC(=O)NCCSc1ccccn1)S(C)(=O)=O | -14
CCN(CC)CCSc1c[nH]c2ccccc12 | 1
COc1ccc(CNc2c(F)c(F)c3nc4c(cc3c2F)c(-c2ccccc2)nn4C)cc1 | 96*
O=C1N(Cc2cccc(F)c2F)CCCC1(O)CNC1CCCC1 (stereo not given) | 94*
CC1CCC2C(C1)NN(c1ccccc1)C2(C)C (stereo not given) | 11
CCCc1nn(C)c(-c2nnc(-c3ccc(C(F)(F)F)cc3)o2)c1Cl | -1
NS(=O)(=O)c1ccc(-c2ccc(/C=C3/C(=O)NN(c4cccc(F)c4)C3=O)o2)cc1 | 44*
CSc1ccc(NC(=O)c2sc3nc4c(c(-c5cccnc5)c3c2N)CCCC4)cc1 | 4
c1ccc2c3c([nH]c2c1)CCCCCCCC3 | -1
COc1cc(C(=O)O)ccc1OC(=O)c1ccccc1OC(C)=O | 3
NCCCSc1nc2c(c(=O)n1Cc1ccccc1)C1(CCCCC1)Cc1ccccc1-2 | 92*
S=c1oc(C23CC4CC(CC(C4)C2)C3)nn1CNc1ccccc1Cl | -6
CCOC(=O)C1=C(C)N=c2s/c(=C\c3ccc(O)cc3)c(=O)n2C1c1ccc(OCC)cc1 (stereo not given) | 2
O=S(=O)(Nc1cc(Sc2nnnn2-c2ccccc2)c(O)c2ccccc12)c1ccccc1 | 5
Cl/C(=C\c1ccccc1)CNC1CCCN(c2ncccn2)C1 (stereo not given) | 12
CCc1ccccc1C1C(=O)c2ccccc2C1=O | 8
CCOC(=O)C1(CCOC)CCCN(Cc2cc(Cl)ccc2O)C1 (stereo not given) | -5
CN1C(=O)C(O)(CC(=O)c2ccc(Cl)s2)c2ccccc21 (stereo not given) | 1
Cc1ccccc1Cc1nnc2sc(-c3cc(F)c(F)c(F)c3F)nn12 | 0
Cc1cc(OCCOc2ccccc2/C=C2\C(=O)NN(c3ccccc3)C2=O)ccc1Cl | 7
O=C(Cn1nnc(-c2ccccc2)n1)N/N=C\c1ccc(I)o1 | 5
CCS(=O)(=O)N1CCC(C(=O)Nc2cc(Cl)ccc2C)CC1 | 5
O=C(CCc1ccccc1)N/N=C/c1cccc(Cl)c1Cl | 0
COC(=O)C1CCCc2c1[nH]c1ccc(Cl)cc21 (stereo not given) | -6
O=C1C2C(c3ccc(F)c(Cl)c3)OC3(C(=O)c4ccccc4C3=O)C2C(=O)N1c1ccc(Br)cc1 (stereo not given) | 93*
SMILES | ROC1-CUL1 inh
O=C(CCN1CCCO1)N1CCCC(CCc2cccc(F)c2)C1 (stereo not given) | -5
COc1ccc(N2CCN(C(=O)Cc3cccc(C)c3)CC2)cc1 | 1
CNCc1cn(C2CCN(C(=O)c3ccc4ncccc4c3)CC2)nn1 | 7
CCN(CC)Cc1nc2ccccc2c(=O)[nH]1 | 1
NS(=O)(=O)c1ccc(-c2ccc(/C=C3\C(=O)NC(=S)N(c4cccc5ccccc45)C3=O)o2)cc1 | 5
COc1ccc2c(=O)c(I)coc2c1 | -2
CCCNS(=O)(=O)c1cccc2c(N)cccc12 | 58*
CC(C)N1C(=O)/C(=C\c2ccc(N(C)C)cc2)C(=O)N(Cc2ccco2)C1=O | 11
CCC(n1nc(C)cc1C)n1nc(C)cc1C | -10
O=C1OC2(CCCCC2)OC(=O)C1=Cc1ccc(Nc2ccc(F)cc2)o1 | 4
O=c1c2c3c(sc2nc(SCc2cccc4ccccc24)n1-c1ccc(F)cc1)CCCC3 | -6
FC(F)(F)c1cc(-c2cccs2)nc2sc3c(=S)nc[nH]c3c12 | 3
CC(NC(=O)c1cc([N+](=O)[O-])cc2c1-c1c(cc([N+](=O)[O-])cc1[N+](=O)[O-])C2=C(C#N)C#N)c1ccccc1 (stereo not given) | 39*
COc1ccc(C2C(C(=O)Nc3ccc(F)cc3)C(C)=Nc3nc(CCCO)nn32)cc1OC (stereo not given) | -3
CC1(C)CC(=O)C(C=Nc2ncccc2C(=O)O)C(=O)C1 | -1
Cn1nccc1C(=O)n1cnc2ccccc21 | -9
CCOc1ccc(CNc2ccc(N3CCOCC3)cc2)cc1OC | -2
CCc1cc(CNC(=O)CC2C(=O)NCCN2C/C=C/c2ccccc2OC)on1 (stereo not given) | 5
Cc1ccccc1CN1CCNC(=O)C1CC(=O)NCCOC(C)C (stereo not given) | -1
c1cncc(CN2CCC(C3CCN(C4CCCCC4)C3)CC2)c1 (stereo not given) | 11
N#CCc1ccsc1-c1sccc1CC#N | 5
Cc1occc1C(=O)N1CCC(N2CCCC(C(=O)NC3CC3)C2)CC1 (stereo not given) | 25*
CO/C=C\C=C/c1nnn(-c2ccc(Cl)cc2)n1 | 38*
COC(=O)c1ccc(/C=C2\SC(=S)N(CO)C2=O)cc1 | 4
O=C1c2ccccc2C(=O)N1CCCN(Cc1ccccc1)Cc1ccccc1 | 4
SMILES | ROC1-CUL1 inh
CCOc1cc(/C=C2\C(=O)NN(c3ccccc3)C2=O)cc(Cl)c1OCc1c(Cl)cccc1Cl | 86*
Nc1c(C=C2C=Nc3ccccc32)c(=O)nc2sc(C(F)(F)F)nn12 | -4
O=C(NCCC1=CCCCC1)c1cc(-c2ccco2)nc2ccccc12 | 42*
CCCCN(C)C(=O)CC1C(=O)NCCN1Cc1ccc(OC)c(OC)c1 (stereo not given) | 6
Cc1nc(SCC(=O)Nc2ccc3ccccc3c2)c2c3c(sc2n1)CCCC3 | 0
COc1ccc(OC)c2c1C(=O)c1ccccc1-2 | -1
O=C1/C(=C\c2ccco2)SC(=S)N1c1cccc(O)c1 | 9
O=c1c(-c2ccccc2)c1-c1ccccc1 | 0
CSc1nc(-c2ccc(C)cc2)[nH]c(=O)c1C#N | 7
CCCn1c(C)c(CC(=O)N(C)CC)c2c1CC(C)(C)CC2=O | -14
CCOC(=O)c1c(Cl)cc(C)nc1Cl | 6
Cc1cccc(NC(=O)c2sc3nc(-c4cc5ccc(O)cc5oc4=O)[nH]c(=O)c3c2C)c1 | 63*
O=C1C=CC([N+](=O)[O-])=CC(C(=O)/C=C/c2ccccc2)C1=O (stereo not given) | 83*
c1cc(-c2cnccn2)cc(-c2ccn(Cc3cncn3C3CCCC3)n2)c1 | 2
CCN1C(=O)/C(=C/c2cc(OC)c(OCC(=O)O)cc2Br)SC1=Nc1ccc(OC)cc1 | 7
Cc1cccc(OCCCOc2ccccc2/C=C2\C(=O)NN(c3ccccc3)C2=O)c1 | 32*
O=C(O)C1=NN(c2ccccc2)C(=O)/C1=C\c1cccs1 | 26*
CC1=C(C#N)C(=O)N(CCO)C(=O)/C1=C\c1ccc(-c2ccccc2)o1 | -12
CCOc1cc(C(c2c(C)[nH][nH]c2=O)c2c(C)[nH][nH]c2=O)cc(Br)c1OCc1cccc2ccccc12 | 26*
O=C1CC(NCc2ccncc2)CN1Cc1ccccc1C(F)(F)F (stereo not given) | -3
COc1cccc(NC(=O)c2cnn(-c3ccccc3)c2-c2ccccc2)c1 | -5
Cc1nn(CC(=O)Nc2cc(Oc3ccc(O)cc3)cc([N+](=O)[O-])c2)c(C)c1[N+](=O)[O-] | 0
CC1=NC(=O)C(C(=O)/C=C/c2ccccc2)=C(C)C1 | 1
O=C1NN(c2ccc(Br)cc2)C(=O)/C1=C\c1ccc(-c2ccccc2)o1 | -1
O=C1NC(=Nc2ccccc2)S/C1=C/c1ccc(-c2ccc(Cl)cc2Cl)o1 | -3
